Measurements published in the antibiotic and cytotoxicity screens of Wong et al. (2023).
The campaign covered roughly 39,000 compounds. About 1,500 (3.8%) were called active. The list comes from a sample in which actives are over-represented; it also holds similar structures and randomly drawn compounds.

System: HSkMC (human skeletal muscle cells)
Test: cytotoxicity call (relative viability < 0.9)
Conditions: 10 µM

Row | SMILES | cytotoxicity call
1 | C[C@@H]1CN([C@@H](C)CO)C(=O)c2cc(NC(=O)Nc3ccc(C(F)(F)F)cc3)ccc2O[C@@H]1CN(C)Cc1ccc(-c2ccccc2)cc1 | active
2 | COc1ccc(-c2ccc3n(c2=O)C[C@@H]2[C@@H](CO)[C@H](C(=O)NCC4CC4)[C@H]3N2S(C)(=O)=O)cc1 | inactive
3 | COc1ccc2c3c([nH]c2c1)[C@H](CO)N(C[C@]13CCN(CC1)CC1CCCCC1)C(=O)Nc1c(noc1C)C | inactive
4 | O=C(O)C1=CCCNC1 | inactive
5 | Cc1ccc(S(=O)(=O)Nc2ccc3c(c2)CC(=O)N([C@@H](C)CO)C[C@@H](C)[C@H](CN(C)C(=O)NC(C)C)O3)cc1 | inactive
6 | COc1ccc(S(=O)(=O)N(C)C[C@H]2OCCCC[C@H](C)Oc3ccc(NC(=O)C4CCCCC4)cc3C(=O)N([C@H](C)CO)C[C@@H]2C)cc1 | inactive
7 | COc1ccc(NC(=O)Nc2ccc3c(c2)C(=O)N([C@@H](C)CO)C[C@H](C)[C@@H](CN(C)Cc2ccc(C(F)(F)F)cc2)O3)cc1 | inactive
8 | C[C@@H]1CN([C@@H](C)CO)C(=O)c2cccc(N(C)C)c2O[C@H]1CN(C)S(=O)(=O)c1ccc(Cl)cc1 | inactive
9 | O=C(CN1CCOCC1)NCC[C@@H]1CC[C@@H](NC(=O)Cc2ccccn2)[C@H](CO)O1 | inactive
10 | CC(=O)NC1C(O)CC(O)(C(=O)O)OC1C(O)C(O)CO (centres undefined) | inactive
11 | C[C@H]1CN([C@@H](C)CO)C(=O)c2cccc(NS(C)(=O)=O)c2O[C@H]1CN(C)S(=O)(=O)c1ccc(F)cc1 | inactive
12 | NC[C@@H](CO)Cc1ccsc1 | inactive
13 | CC(=O)Nc1ncc(CN2CCOCC2)s1 | inactive
14 | Cc1noc(C)c1S(=O)(=O)N(C)C[C@@H]1Oc2ccc(NC(=O)CCC(F)(F)F)cc2CC(=O)N([C@H](C)CO)C[C@H]1C | inactive
15 | C[C@@H]1CN([C@@H](C)CO)C(=O)c2cccc(NC(=O)Nc3ccccc3)c2O[C@@H]1CN(C)Cc1ccc(C(F)(F)F)cc1 | inactive
16 | C[C@H]1CCCCO[C@@H](CN(C)Cc2ccc(C(F)(F)F)cc2)[C@@H](C)CN([C@@H](C)CO)C(=O)c2cc(NC(=O)c3ccccc3)ccc2O1 | active
17 | C[C@@H]1CCCCO[C@@H](CN(C)S(=O)(=O)c2cn(C)cn2)[C@H](C)CN([C@@H](C)CO)C(=O)c2cc(NC(=O)CCCN(C)C)ccc2O1 | inactive
18 | C[C@@H]1CN([C@H](C)CO)C(=O)c2cccc(NC(=O)Nc3ccccc3)c2O[C@@H]1CN(C)Cc1ccc(Cl)c(Cl)c1 | inactive
19 | C[C@@H]1CN([C@@H](C)CO)S(=O)(=O)c2ccc(C#CC3CC3)cc2O[C@H]1CN(C)Cc1ccc(F)cc1 | inactive
20 | C[C@H](CO)N1C[C@H](C)[C@H](CN(C)Cc2ccc(C(F)(F)F)cc2)OCCCC[C@H](C)Oc2ccc(NC(=O)NC3CCCCC3)cc2C1=O | inactive
21 | C[C@H](CO)N1C[C@H](C)[C@@H](CN(C)S(=O)(=O)c2cccs2)OCCCC[C@H](C)Oc2ccc(NC(=O)Nc3ccc4c(c3)OCO4)cc2C1=O | active
22 | C[C@@H]1CCCCO[C@@H](CN(C)Cc2ccc(Cl)c(Cl)c2)[C@@H](C)CN([C@@H](C)CO)C(=O)c2cc(NC(=O)c3ccccc3)ccc2O1 | inactive
23 | COc1ccc(NC(=O)Nc2cccc3c2O[C@@H](CN(C)Cc2ccc(-c4ccccc4)cc2)[C@@H](C)CN([C@H](C)CO)C3=O)cc1 | inactive
24 | C[C@@H]1CN([C@H](C)CO)C(=O)c2cc(NC(=O)Nc3ccccc3)ccc2O[C@@H]1CN(C)Cc1ccc(Oc2ccccc2)cc1 | active
25 | Cc1cccnc1[C@@H](NC(=O)C1CCN(CCOc2ccc(Cl)cc2Cl)CC1)c1ccc(F)cc1 | inactive
26 | C=CCOC(=O)[C@@H]1[C@H]2C(=O)O[C@H](c3ccccc3)[C@H](c3ccccc3)N2[C@H](c2ccc(OCCOC(=O)[C@H]3C[C@H]4C(=O)N5CCC[C@H]5C(=O)N4[C@H]3c3ccc(O)cc3)cc2)[C@@]12C(=O)Nc1ccc(I)cc12 | inactive
27 | COc1ccc2c(c1)n(CCN)c(=O)n2C(=O)[C@@H]1C[C@H](C)CC[C@H]1C(C)C | active

Row | SMILES | cytotoxicity call
28 | C[C@H](CO)N1C[C@H](C)[C@@H](CN(C)CC2CCCCC2)Oc2ccc(NC(=O)Nc3ccc(F)cc3)cc2CC1=O | inactive
29 | C[C@@H]1CCCCO[C@@H](CN(C)C(=O)CCC(F)(F)F)[C@H](C)CN([C@@H](C)CO)C(=O)c2cc(NS(=O)(=O)c3ccccc3)ccc2O1 | inactive
30 | C[C@H](CO)N1C[C@H](C)[C@H](CN(C)Cc2ccc(Cl)c(Cl)c2)Oc2ccc(NC(=O)Cc3cn(C)c4ccccc34)cc2CC1=O | inactive
31 | C#CC[C@H](c1nc2cc(Cl)ccc2c(=O)n1Nc1ccccc1)N(CCCN)C(=O)c1cccc(Cl)c1F | active
32 | C=CCC[C@@H](Cc1ccc(F)cc1)C(=O)OC[C@@H](Cc1c[nH]c2ccccc12)NC(=O)[C@H](CC=C)CC(=O)N[C@@H](CO)Cc1ccccc1 | inactive
33 | CCCCCCO[C@@H](C)c1cccc(-c2csc(NC(=O)c3cc(Cl)c(/C=C(\C)C(=O)O)c(Cl)c3)n2)c1OC | active
34 | C[C@@H]1CN([C@H](C)CO)C(=O)c2cc(NC(=O)Nc3cccc4ccccc34)ccc2O[C@@H]1CN(C)Cc1ccc(Oc2ccccc2)cc1 | inactive
35 | CCCN(C)C[C@H]1OCCCC[C@@H](C)Oc2ccc(NS(C)(=O)=O)cc2C(=O)N([C@H](C)CO)C[C@@H]1C | inactive
36 | C[C@H]1CN([C@@H](C)CO)C(=O)c2cccc(NS(=O)(=O)c3cccs3)c2O[C@H]1CN(C)S(=O)(=O)c1cccs1 | inactive
37 | c1csc(CNc2ccc(NCc3cccs3)cc2)c1 | inactive
38 | CCc1nc2ccc(C(=O)Nc3cc(-c4ccccc4)ccc3OC)cn2c1N(CCN(C)C)CC1CC1 | inactive
39 | C[C@H]1CN([C@@H](C)CO)C(=O)c2cccc(NC(=O)Nc3ccccc3)c2O[C@@H]1CN(C)Cc1ccc(-c2ccccc2)cc1 | inactive
40 | C[C@@H]1CCCCO[C@@H](CN(C)S(=O)(=O)c2ccccc2)[C@H](C)CN([C@@H](C)CO)C(=O)c2cc(NC(=O)Nc3ccc(C(F)(F)F)cc3)ccc2O1 | inactive
41 | O=C(C[C@@H]1CC[C@H]2[C@@H](COC[C@@H](O)CN2S(=O)(=O)c2cccc(Cl)c2)O1)NCCCN1CCOCC1 | inactive
42 | C[C@@H]1CCCCO[C@@H](CN(C)Cc2ccc(Cl)c(Cl)c2)[C@@H](C)CN([C@@H](C)CO)C(=O)c2cc(NC(=O)Nc3ccc(F)cc3)ccc2O1 | inactive
43 | COc1ccc(OC)c(CCNC(=O)CN)c1 | inactive
44 | CC(C)CC#Cc1cnc2c(c1)C(=O)N([C@H](C)CO)C[C@@H](C)[C@H](CN(C)C(=O)CCN1CCCCC1)O2 | inactive
45 | C[C@@H]1CN([C@H](C)CO)C(=O)c2cccc(NC(=O)c3ccc(-c4nccs4)cc3)c2O[C@H]1CN(C)Cc1ccccc1 | inactive
46 | Nc1ncnc2c1ncn2[C@@H]1O[C@H](CO)[C@@H](O)[C@@H]1O | inactive
47 | C[C@H]1CN([C@@H](C)CO)S(=O)(=O)c2ccc(C#CC3(O)CCCC3)cc2O[C@@H]1CN(C)C(=O)Cc1ccncc1 | inactive
48 | C[C@@H]1CCCCO[C@H](CN(C)S(=O)(=O)c2cccs2)[C@H](C)CN([C@H](C)CO)C(=O)c2cc(NS(C)(=O)=O)ccc2O1 | inactive
49 | Cc1cc(CN)cc(C)c1NC(=O)c1ccc(-c2cc(Cl)ccc2Cl)o1 | active
50 | CCc1c(c/2[nH]c1/C=C/1\N=C(/C(=C/3\N=C(/C=C/4\N/C(=C2)C(=C4C)C=C)[C@@H](C)[C@@H]3CCC(=O)O)CC(=O)N[C@@H](CC(=O)O)C(=O)O)C(=C1C)C(=O)O)C | inactive
51 | C[C@H]1CN([C@@H](C)CO)C(=O)Cc2cc(NC(=O)Cn3cnnn3)ccc2O[C@@H]1CN(C)S(=O)(=O)c1ccc(Cl)cc1 | inactive
52 | COCCCNC(=O)[C@@]1(Sc2ccc(C)cc2)CC(=O)N(Cc2ccccc2Cl)[C@@H]1c1ccc(CO)cc1 | inactive
53 | CC12CCC3c4ccc(O)cc4CCC3C1CCC2O (centres undefined) | inactive
54 | COC(=O)C1=C(C)NC(C)=C(C(=O)OCCCN2CCC(c3ccccc3)(c3ccccc3)CC2)[C@H]1c1cccc([N+](=O)[O-])c1 | active
